Experimental data taken from PubChem BioAssay AID624330 (Southern Research Specialized Biocontainment Screening …, 2012).
Among all 340,000 compounds or so, about 2,100 (0.62%) were called active.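 Rule for the calls: active = first-screen hits whose inhibition reached a set limit at any dose in the follow-up dose series; inconclusive = inhibition above the set first-screen limit but never retested; inactive = the rest.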 Not all results are given here. Measured potencies and affinities stand elsewhere.

molecular target: Rac GTPase-activating protein 1 (Homo sapiens) (UniProt Q9H0H5); test: blockers of MgcRacGAP-driven Rac1 GTP hydrolysis – biochemical, ADP Hunter fluorescence, primary and confirmatory, confirmation (AID 624330); conditions: MgcRacGAP-stimulated Rac1 GTP hydrolysis, at 30 µM, active compounds read high, GST-tagged Rac1 F28L mutant substrate;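 note: fluorescence reports GDP produced by GAP-driven GTP hydrolysis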
Sequence (Q9H0H5 whole entry, looked up): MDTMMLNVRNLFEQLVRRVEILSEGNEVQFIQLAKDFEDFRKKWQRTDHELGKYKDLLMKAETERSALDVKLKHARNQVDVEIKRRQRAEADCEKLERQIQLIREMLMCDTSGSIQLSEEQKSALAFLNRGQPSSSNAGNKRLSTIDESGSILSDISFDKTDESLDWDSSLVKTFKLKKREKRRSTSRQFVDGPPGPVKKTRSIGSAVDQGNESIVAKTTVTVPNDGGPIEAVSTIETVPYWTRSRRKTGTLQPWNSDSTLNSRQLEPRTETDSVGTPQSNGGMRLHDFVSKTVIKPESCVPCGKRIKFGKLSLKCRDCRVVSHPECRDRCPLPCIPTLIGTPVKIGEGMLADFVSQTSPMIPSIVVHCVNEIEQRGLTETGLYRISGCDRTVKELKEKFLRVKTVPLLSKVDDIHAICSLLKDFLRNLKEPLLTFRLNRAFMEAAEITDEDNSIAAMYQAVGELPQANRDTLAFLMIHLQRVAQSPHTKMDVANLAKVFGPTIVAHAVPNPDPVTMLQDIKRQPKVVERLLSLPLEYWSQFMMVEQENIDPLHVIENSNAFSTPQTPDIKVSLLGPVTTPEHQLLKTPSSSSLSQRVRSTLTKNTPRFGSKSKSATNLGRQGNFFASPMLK

inhibition, inactive:
CN(CCCC1CCCC1)C(=O)c1cc(COc2c(F)cccc2F)on1 7.43%
CCOc1cc(/C=C/c2cccc[n+]2C)ccc1OCC(=O)Nc1ccc(C)cc1 7.44%
C[n+]1ccccc1/C=C/c1ccc(F)c(F)c1 9.42%
Cc1ccc(CS(=O)Cc2ccc(C(=O)N3CCN(c4ccccn4)CC3)o2)cc1 (stereo unspecified) 9.12%
COc1ccc2cc[nH]c2c1 6.12%
COc1cc2[nH]ccc(=O)c2cc1OC 1.14%
Nc1[nH][nH]c(=O)c1N=Nc1ccc2c(c1)OCO2 19.5%
Nc1n[nH]c(N)c1N=Nc1ccc(F)cc1 12.4%
Cc1ccccc1-n1c(SCC(=O)c2c(N)n(C3CC3)c(=O)[nH]c2=O)nnc1N1CCOCC1 4.29%
CC1(C)CC(=O)C(C(C2=C(O)CC(C)(C)CC2=O)c2ccc(Cl)c([N+](=O)[O-])c2)C(=O)C1 (stereo unspecified) -0.37%
COc1cccc(C(C2=C(O)CC(C)(C)CC2=O)C2C(=O)CC(C)(C)CC2=O)c1 (stereo unspecified) -5.78%
CC1(C)CC(=O)C(C(C2=C(O)CC(C)(C)CC2=O)c2cccc(O)c2)C(=O)C1 (stereo unspecified) 7.97%
CCCC(C1=C(O)CC(C)(C)CC1=O)C1C(=O)CC(C)(C)CC1=O (stereo unspecified) 8.39%
CC1(C)CC(=O)C(C(C2=C(O)CC(C)(C)CC2=O)c2ccco2)C(=O)C1 (stereo unspecified) 29%
CC1(C)CC(=O)C(C(C2=C(O)CC(C)(C)CC2=O)c2ccc([N+](=O)[O-])cc2)C(=O)C1 (stereo unspecified) 10.9%
CC1(C)CC(=O)C(C(C2=C(O)CC(C)(C)CC2=O)c2cccnc2)C(=O)C1 (stereo unspecified) 12%
CC1(C)CC(=O)C(Br)=C(O)C1 -4.56%
CC[C@@]1(C(=O)OC)N[C@H](CN(C)C(=O)COC)[C@@H]2C(=O)N(C)C(=O)[C@@H]21 6.93%
CC1CC(C)CN(CCCCOc2ccc([N+](=O)[O-])cc2)C1 (stereo unspecified) 19.1%
CCOC(=O)C1=C(C)NC(=O)NC1/C=C\c1ccccc1 (stereo unspecified) 15.6%
CCOc1ccc(CCNC(=O)C2=C(C)C(=O)OC23CCC(C)CC3)cc1 (stereo unspecified) 8.86%
CN1CCN(c2ccc(NC(=S)NC(=O)c3cccc4c(Cl)cccc34)cc2)CC1 9.96%
CCCCNS(=O)(=O)c1cc2c3c(c1)CCN3C(=O)CC2 10.4%
COc1ccc(S(=O)(=O)NCc2cn3c(C)csc3n2)cc1F 7.58%
CN(Cc1nc2ccccc2c(=O)[nH]1)C(=O)COc1ccccc1Cc1ccccc1 4.16%
O=C1C(=Cc2ccccc2[N+](=O)[O-])Cc2ccccc21 5.54%
CNc1ccc(/C=C2\COc3ccccc3C2=O)cc1[N+](=O)[O-] 9.69%
Cc1cc2oc(=O)c(CC(=O)NCCCO)c(C)c2c2occ(C(C)(C)C)c12 4.92%
CCOc1cc(/C=N/NC(=O)c2cccnc2)ccc1OCC(N)=O 3.29%
O=C(OCc1nnc(-c2ccccc2)o1)c1cn(-c2ccccc2)nc1-c1ccccc1 4.52%
OC1CCN(Cc2cccc3ccccc23)CC1 14.2%
O=C1CC(c2cccs2)c2ccc3ccccc3c2N1 (stereo unspecified) 6.36%
COc1ccc(-c2nnn(CC(=O)NCCc3c[nH]c4ccccc34)n2)cc1OC 7.85%
COc1cc(/C=C2/C(=O)NN(c3ccccc3)C2=O)cc(Br)c1O 23.7%
COc1cc(/C=C2/C(=O)NN(c3ccc(F)cc3)C2=O)cc(Cl)c1O 20.4%
COc1cccc(C2=CC(=O)C[C@H](c3ccc4c(c3)OCO4)C2)c1OC 6.37%
O=c1c2cc([N+](=O)[O-])ccc2sn1-c1ccccc1 17.4%
O=c1c2ccccc2sc2ccc(Cl)cc12 5.89%
CC1=CC(C)(C)N(C)C(=O)N1c1ccc(Cl)cc1 6.14%
O=c1c2ccccc2ncn1-c1cccc(Cl)c1 5.62%
Cc1nn(-c2ccc(Cl)cc2Cl)c(=O)c2ccccc12 -1.03%
Cc1cc(=O)cc(C)n1-c1ccc(Cl)cc1 5%
O=c1c2ccccc2sn1-c1ccc(S(=O)(=O)N2CCCCC2)cc1 10.2%
O=c1c2ccccc2cnn1-c1ccc(Cl)cc1 1.97%
O=c1c2cnn(-c3ccccc3)c2ncn1Cc1ccccc1F 7.32%
CC(=O)c1ccc(-c2nnc(CCC(=O)N3CCCC(C(=O)CC(C)C)C3)o2)s1 (stereo unspecified) 9.2%
CCn1c(SCC(=O)NCCOC)nc2sc3c(c2c1=O)CCCC3 6.34%
CC1CCCCC1NC(=O)CCn1c(=O)sc2ccccc21 (stereo unspecified) 12.2%
CN(CC(=O)Nc1ccc(N2CCOCC2)cc1)CC(=O)Nc1ccccc1C#N 6.72%
O=c1oc2cc(Br)ccc2n1Cc1ccccc1 13.7%
CCc1nnc(NC(=O)c2cccc(S(=O)(=O)N3CCCCC3)c2)s1 10.2%
COC(=O)Cc1c(O)ccn(CCc2ccc(OC)c(OC)c2)c1=O 5.94%
Cc1ccc(S(=O)(=O)N2C[C@@H](C)[C@]3(C2)[C@H](O)[C@H](OC(=O)NC2CCCC2)C[C@H]2C(=O)N(c4ccccc4)C(=O)[C@H]23)cc1 15.8%
CSc1nc2c(C)c(C)c(C)c(C)c2[nH]1 2.42%
CCOC(=O)N1CCN(C(=O)CC(C(=O)N2CCc3ccccc32)n2ccnc2)CC1 (stereo unspecified) 4.9%
O=C(COc1ccc2c3c(c(=O)oc2c1)CCCC3)NCCN1CCOCC1 1.04%
CCOC(=O)C1=C(O)/C(=C\c2ccc(OC)c(OC)c2)N=C1C -1.28%
CCOC(=O)C1=C(O)/C(=C\c2cccc(OC)c2)N=C1C 7.59%
COC(=O)C1=C(O)/C(=C\c2sccc2C)N=C1C 10.9%
CCOC(=O)C1=C(O)/C(=C/c2cc(OC)c(OC)c(OC)c2)N=C1C 2.56%
COC(=O)C1=C(O)/C(=C/c2ccc(OCC(=O)Nc3ccc(OC)cc3)cc2)N=C1C 6.48%
COC(=O)C1=C(O)/C(=C/c2cccc(OC)c2O)N=C1C 28.1%
CN1CCN(NC(=O)c2cc([N+](=O)[O-])cc([N+](=O)[O-])c2)CC1 -0.16%
CCC(C)NC(=O)CN(c1cc(C)cc(C)c1)S(=O)(=O)c1c(C)[nH]c(=O)[nH]c1=O (stereo unspecified) 9.01%
CCCC(=O)Nc1ccc2c(c1)nc(CCNC(=O)c1ccccc1)n2C 1.08%
Cc1nonc1CN(C)C(=O)c1cc(COc2ccc(F)cc2Cl)on1 1.26%
Cn1c(=O)c2c(nc(N3CCNCC3)n2Cc2cccc3ccccc23)n(C)c1=O 6.58%
Cc1cccc(C(=O)NCC(=O)NNC(=O)c2ccccc2O)c1 2.8%
Cc1ccc(NC(=O)c2cc(N3C(=O)CCC3=O)ccc2N2CCCCC2)cc1 5.7%
CCN(CC)c1ccc(N=Cc2ccc([N+](=O)[O-])o2)cc1 25.9%
Oc1[nH]c2ccccc2c1C=Nc1ccccc1 11.5%
COc1ccc(N=Cc2c(O)[nH]c3ccccc23)cc1 9.26%
CCN(CC)c1ccc(N=Cc2ccc(N(CC)CC)cc2O)cc1 6.98%
CC1(C)CC(=O)C=C(NCCN2CCN(C(=S)NC3CCCCC3)CC2)C1 -3.74%
CN(Cc1ccccc1)S(=O)(=O)c1ccc(Cl)nc1 11.5%
CCOC(=O)c1ccccc1NC(=O)COC(=O)CCNS(=O)(=O)c1cccs1 3.03%
COc1ccc(NC(=O)NNC(=O)C(C)Oc2ccc3ccccc3c2)cc1 (stereo unspecified) 3.58%
S=C(NCCc1ccccc1)Nc1ccc(Nc2ccccc2)cc1 26.5%
O=C(Nc1ccc(Nc2ccccc2)cc1)C(Cl)(Cl)Cl 12.3%
O=C(Nc1ccc(Nc2ccccc2)cc1)c1c(F)c(F)c(F)c(F)c1F -3.02%
Cc1ccc(Nc2ccccc2)cc1 6.69%
Cc1ccc(C)c(OCCC(=O)OCC(=O)Nc2cc(S(=O)(=O)N3CCCCC3)ccc2C)c1 0.95%
CC1CCN(C(=O)c2ccc(NS(=O)(=O)c3ccc4[nH]c(=O)[nH]c4c3)cc2)CC1 8.71%
CN(CC(=O)O/N=C(\N)c1ccc([N+](=O)[O-])cc1)S(=O)(=O)c1ccccc1 -3.85%
O=C(/C=C/C(Cl)(Cl)Cl)Nc1ccc(Cl)cc1 9.68%
CC1=NN(c2ccccc2)C(=O)C1C=Nc1ccccc1O (stereo unspecified) 14.8%
CC1=NN(c2ccccc2)C(=O)C1C(=O)c1ccccc1 (stereo unspecified) 12.2%
O=C(NC1(C(F)(F)F)C(=O)Nc2c1c(=O)[nH]c(=O)n2Cc1ccccc1)c1ccco1 (stereo unspecified) 6.82%
c1ccc(-c2ccccc2OCCOCCN2CCCCC2)cc1 17.9%
CCN1CCN(CCOc2ccccc2-c2ccccc2)CC1 7.05%
OCCN1CCN(CCOc2ccccc2-c2ccccc2)CC1 -0.13%
OCCCN1CCN(CCCOc2ccccc2-c2ccccc2)CC1 5.09%
c1ccc(-c2ccccc2OCCOCCN2CCNCC2)cc1 31.8%
CCOc1ccccc1OCCOCCN1CC(C)OC(C)C1 (stereo unspecified) 17.3%
CC1CN(CCOc2ccccc2-c2ccccc2)CC(C)O1 (stereo unspecified) 18%
c1ccc(-c2ccccc2OCCCN2CCOCC2)cc1 27.2%
